{"source": "PubChem BioAssay AID720597", "about": "(Broad Institute, 2013)", "biological_target": "NAD-dependent protein deacylase sirtuin-5, mitochondrial (Homo sapiens) (UniProt Q9NXA8)", "sequence (Q9NXA8 whole entry, looked up)": "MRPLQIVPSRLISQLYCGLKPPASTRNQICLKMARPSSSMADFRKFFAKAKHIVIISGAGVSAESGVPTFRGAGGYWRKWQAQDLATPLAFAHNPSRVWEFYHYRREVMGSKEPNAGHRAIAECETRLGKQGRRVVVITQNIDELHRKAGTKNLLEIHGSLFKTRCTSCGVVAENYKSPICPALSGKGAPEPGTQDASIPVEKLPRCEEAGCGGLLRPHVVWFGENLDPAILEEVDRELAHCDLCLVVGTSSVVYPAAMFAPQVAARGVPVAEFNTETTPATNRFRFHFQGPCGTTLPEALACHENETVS", "experiment": "SIRT5 deacylase inhibitors, dose response, biochemical, fluorescence imaging, cherry-pick, set 6 (AID 720597);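 further: lower AMC signal can also come from blocking the trypsin step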", "details": "Purified SirT5, succinyl-peptide-AMC/trypsin fluorescence; series mostly up to 15 µM", "note": "Entries with a potency or affinity are not part of this list. Active and inactive are the calls of the source.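 How the source made its calls: active means fitted half-maximal dose no more than twice the top valid tested dose, for compounds that lower signal; inconclusive means fit invalid, or curve flat with activity between -70 and -30; inactive means potency past limit, curve flat within ±30, or signal increasing.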"}
{"smiles": "CC(C)NC(=O)Nc1ccc2c(c1)C(=O)N([C@H](C)CO)C[C@H](C)[C@@H](CN(C)Cc1ccc(Cl)c(Cl)c1)O2", "values": [{"measurement": "outcome", "result": "inactive"}]}
{"smiles": "C[C@H]1CN([C@@H](C)CO)C(=O)Cc2cc(NS(=O)(=O)c3ccccc3)ccc2O[C@H]1CN(C)Cc1ccc(C(=O)Nc2ccccc2N)cc1", "values": [{"measurement": "outcome", "result": "inactive"}]}
{"smiles": "C[C@H]1CN([C@@H](C)CO)C(=O)c2c(c3ccccc3n2C)-c2ccccc2CO[C@H]1CN(C)Cc1cccc2c1OCCCO2", "values": [{"measurement": "outcome", "result": "inactive"}]}
{"smiles": "CC(C)CC#Cc1ccc2c(c1)O[C@H](CN(C)C(=O)CC1CC1)[C@@H](C)CN([C@@H](C)CO)S2(=O)=O", "values": [{"measurement": "outcome", "result": "inactive"}]}
{"smiles": "CCN1[C@@H]2c3ccc(-c4cccc(F)c4)c(=O)n3C[C@@H]2[C@@H](CO)[C@@H]1C(=O)N[C@H](C)c1ccccc1", "values": [{"measurement": "outcome", "result": "inactive"}]}
{"smiles": "CO[C@H]1CN(C)C(=O)c2cccc(C#N)c2OC[C@H]2O[C@H](CC[C@@H]2OC)CCN(C)C(=O)[C@H]1C", "values": [{"measurement": "outcome", "result": "inactive"}]}
{"smiles": "O=C(C[C@H]1CC[C@@H](NS(=O)(=O)c2ccccc2)[C@@H](CO)O1)NCc1ccncn1", "values": [{"measurement": "outcome", "result": "inactive"}]}
{"smiles": "C[C@H](CO)N1C[C@H](C)[C@H](CN(C)S(=O)(=O)c2ccccc2F)Oc2cc(C#Cc3cccc(F)c3)ccc2S1(=O)=O", "values": [{"measurement": "outcome", "result": "inactive"}]}
{"smiles": "C[C@H](CO)N1C[C@H](C)[C@H](CN(C)Cc2cccc(F)c2)Oc2ncc(C#C[C@@H](C)O)cc2C1=O", "values": [{"measurement": "outcome", "result": "inactive"}]}
{"smiles": "C[C@H]1CN([C@@H](C)CO)C(=O)Cc2cc(NC(=O)Nc3ccc(C(F)(F)F)cc3)ccc2O[C@H]1CN(C)Cc1ccc(C(=O)Nc2ccccc2N)cc1", "values": [{"measurement": "outcome", "result": "inactive"}]}
{"smiles": "C[C@H]1CN([C@@H](C)CO)S(=O)(=O)c2ccc(/C=C/c3ccccc3)cc2O[C@H]1CN(C)C(=O)Nc1cc(F)ccc1F", "values": [{"measurement": "outcome", "result": "inactive"}]}
{"smiles": "CO[C@H](CN(C)Cc1nccs1)[C@@H](C)CN([C@@H](C)CO)S(=O)(=O)c1ccc(C)cc1", "values": [{"measurement": "outcome", "result": "inactive"}]}
{"smiles": "CC(C)NC(=O)N(C)C[C@H]1Oc2ccc(NC(=O)Cc3ccccc3)cc2C(=O)N([C@H](C)CO)C[C@@H]1C", "values": [{"measurement": "outcome", "result": "inactive"}]}
{"smiles": "C[C@H](CO)N1C[C@H](C)[C@H](CN(C)C(=O)Nc2ccc(F)cc2)Oc2ccc(NC(=O)Nc3ccc(F)cc3)cc2C1=O", "values": [{"measurement": "outcome", "result": "inactive"}]}
{"smiles": "C[C@H]1CN([C@@H](C)CO)C(=O)Cc2cc(NC(=O)CCCCCC(=O)Nc3ccccc3N)ccc2O[C@H]1CN(C)Cc1ccc(Oc2ccccc2)cc1", "values": [{"measurement": "outcome", "result": "inactive"}]}
